Experimental findings from PubChem BioAssay (Tox21) are described below.

A short description of test [1]: qHTS assay to test for compound auto fluorescence at 535 nm (green) in HEK293 cells (AID 720680).
A short description of test [2]: qHTS assay to test for compound auto fluorescence at 460 nm (blue) in HEK293 cell free culture (AID 720681). An outline of the steps:
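Blue fluorescence (Ex 405/Em 460 nm, triamterene-equivalent) was read immediately after pin transfer of compound or DMSO into medium (DMEM, 10% FBS) without cells.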
In general terms: qHTS replaces the single test concentration by a dilution series.

Test [3] is described as follows: qHTS assay to test for compound auto fluorescence at 535 nm (green) in HEK293 cell free culture (AID 720682). An outline of the steps: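 Steps: dispense DMEM/10% FBS into empty wells; pin in compound or DMSO; measure fluorescence at 485/535 nm. Values are fluorescein equivalents.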
Test [4] is described as follows: qHTS assay to test for compound auto fluorescence at 590 nm (red) in HEK293 cell free culture (AID 720683). An outline of the steps: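 Red-channel autofluorescence of compounds in culture medium (DMEM, 10% FBS), no cells, measured at 540/590 nm. Rose Bengal sodium is the reference fluorophore for equivalence.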
Test [5] is described as follows: qHTS assay to test for compound auto fluorescence at 590 nm (red) in HepG2 cell free culture (AID 720684). Put shortly: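 No cells present: MEM + 10% FBS only. Compound pinned in, red label read (540/590 nm). Activity = fluorescence equivalent to Rose Bengal sodium.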
Test [6] is described as follows: qHTS assay to test for compound auto fluorescence at 460 nm (blue) in HepG2 cell free culture (AID 720685). Put shortly:
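Cell-free plates of MEM plus 10% FBS received 23 nL compound or DMSO vehicle; blue-channel (405/460 nm) intensity scored against triamterene as reference fluorophore.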

The nature of test [7]: qHTS assay to test for compound auto fluorescence at 535 nm (green) in HepG2 cell free culture (AID 720686).
A short description of test [8]: qHTS assay to test for compound auto fluorescence at 460 nm (blue) in HepG2 cells (AID 720687). Put shortly: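 Blue-channel autofluorescence (Ex/Em 405/460 nm, triamterene-equivalent) was measured after 1 hr compound exposure at 37 C, 5% CO2. Cells were HepG2, plated overnight at 37 C in MEM plus 10% FBS.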
In test [9] the target is Glucocorticoid receptor (Homo sapiens) (UniProt P04150). Nature of the test: qHTS assay to identify small molecule antagonists of the glucocorticoid receptor (GR) signaling pathway (AID 720692; active means well fitted inhibition curve with a large enough effect in the signal ratio in the repeat runs, not every such curve was filed as active; the % refers to the signal ratio; further: potency means the concentration at half of the fitted maximal effect). Put shortly:
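Antagonism was scored as loss of dexamethasone-driven (5 nM final) reporter signal in HeLa cells bearing a glucocorticoid response element–beta-lactamase construct, after 18 h compound exposure at 37 C and 2 h FRET substrate loading.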

A short description of test [10]: qHTS assay to identify small molecule antagonists of the glucocorticoid receptor (GR) signaling pathway - cell viability counter screen (AID 720693). Further: nearly all actives have a fitted effect of over 55% in size.
Test [11] can be described thus: qHTS assay for identifying genotoxic compounds that show differential cytotoxicity against isogenic chicken DT40 cell lines with known DNA damage response pathways - wild type cell line (AID 743012). Further: nearly all actives have a fitted effect of over 60% in size. Further: potency means the concentration at half of the fitted maximal effect. Put shortly:
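Cytotoxicity in repair-proficient parental chicken DT40 cells serves as the comparator for Rad54/Ku70- and Rev3-deficient lines. Cells were exposed to compounds for 40 h at 37 C/5% CO2, and ATP-based luminescence (CellTiter-Glo) measured viability.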

Test [12] is described as follows: qHTS assay for identifying genotoxic compounds that show differential cytotoxicity against isogenic chicken DT40 cell lines with known DNA damage response pathways - Rev3 mutant cell line (AID 743014). Further: nearly all actives have a fitted effect of over 55% in size. Further: potency means the concentration at half of the fitted maximal effect.
Test [13] in a line: qHTS assay to identify small molecule antagonists of the androgen receptor (AR) signaling pathway - cell viability counter screen (AID 743033; further: nearly all actives have a fitted effect of over 45% in size; further: potency means the concentration at half of the fitted maximal effect).
A short description of test [14]: qHTS assay to identify small molecule antagonists of the androgen receptor (AR) signaling pathway using the MDA cell line - cell viability counter screen (AID 743041; further: nearly all actives have a fitted effect of over 45% in size). An outline of the steps: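 Using the breast carcinoma line MDA-kb2 AR-luc, test chemicals were co-incubated with R1881 for 16 h; CellTiter-Fluor reagent, added at 15.5 h, provided a fluorescence measure of live cells.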

A short description of test [15]: qHTS assay for identifying genotoxic compounds that show differential cytotoxicity against isogenic chicken DT40 cell lines with known DNA damage response pathways - Rad54/Ku70 mutant cell line (AID 743015). Further: nearly all actives have a fitted effect of over 60% in size. Further: potency means the concentration at half of the fitted maximal effect.
The target of test [16] is Androgen receptor (Homo sapiens) (UniProt P10275). Nature of the test: qHTS assay to identify small molecule antagonists of the androgen receptor (AR) signaling pathway (AID 743035; active means well fitted inhibition curve with a large enough effect in the signal ratio in the repeat runs, not every such curve was filed as active; the % refers to the signal ratio). An outline of the steps:
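Steps: seed AR-UAS-bla GripTite HEK293 cells, incubate 4 h at 37C; pin in test compound, then add agonist R1881; incubate 16 h at 37C; add LiveBLAzer B/G FRET substrate, 2 h at room temperature; read fluorescence.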

Test [17] shares this target. Nature of the test: qHTS assay to identify small molecule agonists of the androgen receptor (AR) signaling pathway (AID 743036; active means well fitted activation curve with a large enough effect in the signal ratio in the repeat runs, with a control signal flat, not every such curve was filed as active; the % refers to the signal ratio). An outline of the steps:
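Reporter line: GeneBLAzer AR-UAS-bla-GripTite (HEK293). Steps: plate cells, 4 h rest, add compounds, 16 h at 37C, add LiveBLAzer B/G substrate, 2 h at RT, read fluorescence.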

Test [18] shares this target. The experiment in a line: qHTS assay to identify small molecule agonists of the androgen receptor (AR) signaling pathway using the MDA cell line (AID 743040; further: nearly all actives have a fitted effect of over 20% in size). Put shortly: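 Stable MMTV-luciferase reporter in MDA-kb2 cells; note the promoter carries GR as well as AR response elements. 16 h compound treatment, 37C, 0% CO2; ONE-Glo luminescence endpoint.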
Test [19] shares this target. Nature of the test: qHTS assay to identify small molecule antagonists of the androgen receptor (AR) signaling pathway using the MDA cell line (AID 743042; further: nearly all actives have a fitted effect of over 55% in size). Put shortly:
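Antagonist mode: compounds plus R1881 agonist added to MDA-kb2 AR-luc cells, incubated 16 h at 37C. Luciferase reporter luminescence quantified, with multiplexed CellTiter-Fluor readout for cell viability.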

Several values for one entry are separate records, joined by “and”; a condition that tells them apart may be missing. Equal entries are not always repeated. Inconclusive results are not listed. Some structures have more than one record in an assay (separate samples or runs), and their calls can disagree. Activity calls are given as the source filed them. Unless noted, the call rests on the fitted dose curve; in most records, active means well fitted curve in the direction sought with a large enough effect in the repeat runs; inconclusive means weak or mixed curves; inactive means no such curve, though single readings can be large; an effect the other way counts as inactive or inconclusive.
On the % scale 0 is the no-effect control and ±100 the full control effect.

Chain of Glucocorticoid receptor (Homo sapiens) (P04150 whole entry, looked up): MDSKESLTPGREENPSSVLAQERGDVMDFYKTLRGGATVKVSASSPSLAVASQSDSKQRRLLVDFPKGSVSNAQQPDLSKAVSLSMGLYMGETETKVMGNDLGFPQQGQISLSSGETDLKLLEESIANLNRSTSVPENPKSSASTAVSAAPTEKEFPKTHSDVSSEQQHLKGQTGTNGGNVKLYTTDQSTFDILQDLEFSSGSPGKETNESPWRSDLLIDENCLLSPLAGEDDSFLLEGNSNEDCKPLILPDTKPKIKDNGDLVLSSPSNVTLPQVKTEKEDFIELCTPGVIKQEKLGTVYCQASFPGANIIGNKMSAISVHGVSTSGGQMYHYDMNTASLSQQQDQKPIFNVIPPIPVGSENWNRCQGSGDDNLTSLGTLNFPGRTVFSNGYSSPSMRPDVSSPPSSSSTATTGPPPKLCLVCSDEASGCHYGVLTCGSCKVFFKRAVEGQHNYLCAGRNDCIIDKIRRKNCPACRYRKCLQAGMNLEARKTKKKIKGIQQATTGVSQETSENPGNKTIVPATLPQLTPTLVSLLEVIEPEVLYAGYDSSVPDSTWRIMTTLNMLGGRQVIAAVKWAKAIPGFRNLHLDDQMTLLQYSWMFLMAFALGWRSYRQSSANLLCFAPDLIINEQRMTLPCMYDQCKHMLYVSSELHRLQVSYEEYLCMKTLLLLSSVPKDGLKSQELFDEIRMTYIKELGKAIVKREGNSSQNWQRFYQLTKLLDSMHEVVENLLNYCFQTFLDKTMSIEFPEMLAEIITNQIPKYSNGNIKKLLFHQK
Chain of Androgen receptor (Homo sapiens) (P10275 whole entry, looked up): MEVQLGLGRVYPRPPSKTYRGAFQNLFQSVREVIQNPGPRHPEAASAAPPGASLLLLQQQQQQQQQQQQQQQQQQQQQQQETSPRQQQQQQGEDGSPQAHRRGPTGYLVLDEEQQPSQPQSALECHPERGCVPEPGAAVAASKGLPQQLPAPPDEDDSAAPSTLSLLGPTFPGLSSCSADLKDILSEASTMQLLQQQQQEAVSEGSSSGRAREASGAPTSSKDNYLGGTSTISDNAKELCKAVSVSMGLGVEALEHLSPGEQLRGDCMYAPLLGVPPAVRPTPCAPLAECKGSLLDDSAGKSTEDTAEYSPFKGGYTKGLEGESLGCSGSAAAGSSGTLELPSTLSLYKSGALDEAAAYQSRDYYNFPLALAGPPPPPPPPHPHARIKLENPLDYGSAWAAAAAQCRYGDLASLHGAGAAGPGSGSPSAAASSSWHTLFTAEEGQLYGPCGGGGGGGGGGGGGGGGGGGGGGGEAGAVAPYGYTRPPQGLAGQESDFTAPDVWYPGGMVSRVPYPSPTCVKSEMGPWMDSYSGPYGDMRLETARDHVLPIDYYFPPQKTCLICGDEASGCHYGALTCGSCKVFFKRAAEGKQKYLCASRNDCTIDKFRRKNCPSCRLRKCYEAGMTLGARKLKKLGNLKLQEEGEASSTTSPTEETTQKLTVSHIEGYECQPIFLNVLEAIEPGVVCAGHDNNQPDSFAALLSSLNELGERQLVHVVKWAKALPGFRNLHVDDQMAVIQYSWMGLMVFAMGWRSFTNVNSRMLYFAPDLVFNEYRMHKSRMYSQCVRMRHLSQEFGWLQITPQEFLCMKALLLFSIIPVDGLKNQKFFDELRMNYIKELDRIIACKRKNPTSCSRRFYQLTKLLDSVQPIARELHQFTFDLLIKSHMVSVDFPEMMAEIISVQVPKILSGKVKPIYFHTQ

Consider `Clc1cc(Cl)c(-c2cc(Cl)c(Cl)cc2Cl)cc1Cl`, for which the result in test [1], in test [3], in test [4] and in test [5] was inactive. Also, the Potency result in test [2], in test [6], in test [7], in test [8], in test [9] and in test [10] was “inactive” each time. Further, the Potency entry in test [11], in test [12], in test [13] and in test [14] was “inactive” each time.
Take `CCC[CH2][Sn]([CH2]CCC)([O]C(C)=O)[O]C(C)=O`: the molecule was classed as inactive in test [1], in test [3], in test [4] and in test [5]. Further, the Potency result in test [2], in [6], in test [7], in [8], in [10] and in [14] was “inactive” throughout. Further, the values for the Potency in [9], in [12] and in test [15] were 0.35 µM (active), 30.9 µM (active) and 30.9 µM (active), respectively.
Regarding `Clc1ccc(C2(Cn3cncn3)OCCO2)c(Cl)c1`, the molecule was classed as inactive in [1], in test [3], in test [4] and in [5]. Also, the Potency entry in [2], in test [6], in test [7], in [8], in test [9] and in [10] was “inactive” in each case. Also, the Potency entry in test [13] and in [14] was “inactive” in each case. Moreover, the Potency is 61.1 µM (active) in [11]; 30.6 µM (active) in [12]; “inactive and 61.1 µM (active)” in test [15].
As to `CCC(C)Nc1c([N+](=O)[O-])cc(C(C)(C)C)cc1[N+](=O)[O-]` (centres undefined), the call in [1], in [3], in test [4] and in test [5] was inactive. The Potency entry in test [2], in [6], in test [7], in test [8], in test [9] and in test [11] was “inactive” each time. Besides, the Potency result in test [12] is “inactive”.
Turning to `BrCCCBr`, the molecule was called inactive in test [1], in [3], in [4], in test [5], in [17] and in test [18]. Besides, the Potency result in test [2], in test [6], in [7], in test [8], in test [9] and in test [10] was “inactive” throughout. Moreover, the Potency entry in test [11], in test [12], in [15], in test [13], in [16] and in test [14] was “inactive” throughout. The Potency result in test [19] is “inactive”.
Regarding `CCN(CC)CCN1C(=O)CN=C(c2ccccc2F)c2cc(Cl)ccc21`, the molecule was classed as inactive in [1], in test [3], in test [4] and in test [5]. Besides, the Potency result in test [2], in [6], in test [7], in test [8], in test [9] and in test [10] was “inactive” in each case. For the same molecule, the Potency result in [13] and in test [14] was “inactive” throughout. Moreover, the Potency in test [11] is 6.68 µM (active); in [12], 13.3 µM (active); in test [15] it was 26.6 µM (active).
Consider `CC(C)C(Nc1ccc(C(F)(F)F)cc1Cl)C(=O)OC(C#N)c1cccc(Oc2ccccc2)c1` (centres undefined), for which the result in test [1], in [3], in test [4] and in [5] was inactive. In addition, the Potency entry in test [2], in [6], in [7], in test [8], in test [10] and in [11] was “inactive” throughout. Besides, the Potency entry in test [12] and in [15] was “inactive” each time.
In the case of `CN(C)CCc1c[nH]c2ccccc12`, the result in [1], in [3], in test [4] and in [5] was inactive. Besides, the Potency result in [2], in test [6], in test [7], in [8], in test [9] and in test [10] was “inactive” in each case. Also, the Potency result in [12], in [15] and in test [14] was “inactive” throughout.
Regarding `Brc1cccc(-c2ccccc2)c1`, the result in test [1], in test [3], in [4] and in test [5] was inactive. Besides, the Potency result in [2], in test [6], in test [7], in test [8], in [9] and in [11] was “inactive” in each case. In addition, the Potency entry in [12], in [15] and in test [13] was “inactive” in each case.
As for `Cc1ccc2cc3c(ccc4ccccc43)c3c2c1CC3`, the molecule was called inactive in test [1], in test [3], in test [4] and in test [5]. Moreover, the Potency entry in test [2], in test [6], in test [7], in test [8], in test [9] and in [10] was “inactive” each time. Also, the Potency result in test [12], in test [15], in test [13] and in [14] was “inactive” throughout.
In the case of `Nc1cc(Cl)ccc1Cl`, the outcome in test [1], in test [3], in [4] and in [5] was inactive. Moreover, the Potency entry in [2], in [6], in test [7], in test [8], in test [9] and in [11] was “inactive” each time. For the same molecule, the Potency result in [12], in [15], in [13] and in test [14] was “inactive” each time.
For the molecule `[O]=[Cr](=[O])([OH])[O][Cr](=[O])(=[O])[OH]`, the molecule was classed as inactive in test [1], in test [3], in test [4], in test [5] and in [18]. Also, the Potency entry in [2], in [6], in [7], in test [8] and in test [19] was “inactive” in each case. Besides, the Potency in [9] is 3.08 µM (active); in test [11], 21.1 µM (active) [middle of 4 runs]; in test [13], 7.83 µM (active) and 21.8 µM (active).
Turning to `CN`, the call in [1], in test [3], in test [4] and in test [5] was inactive. The Potency result in test [2], in [6], in [7], in [8], in test [9] and in [10] was “inactive” in each case. In addition, the Potency entry in [11], in [12], in test [15], in test [13] and in test [14] was “inactive” throughout.
`CC(C)c1c(CN(C)C(C)Cc2ccccc2)n(C)n(-c2ccccc2)c1=O` (centres undefined): the fluorescence, % of fluorescein in test [1] is -0.0005% [at 18.6 µM] (inactive). Further, the fluorescence, % of fluorescent control was 0.024% [at 18.6 µM] (inactive) in test [2], 0.362% [at 18.6 µM] (inactive) in test [4], -0.0993% [at 18.6 µM] (inactive) in test [6] and 0.105% [at 18.6 µM] (inactive) in test [8]. In addition, in test [3], the activity change is -0.0364% [at 18.6 µM] (inactive). Further, the fluorescence, % of Rose Bengal in test [5] is -0.353% [at 18.6 µM] (inactive). Besides, in test [7], the fluorescence, % of fluorescein control was -0.009% [at 18.6 µM] (inactive). Also, the Potency entry in [9], in test [13] and in test [14] was “inactive” each time. Moreover, the Potency in test [11] is 6.39 µM (active).
For the molecule `CNC(=O)/C=C(\C)OP(=O)(OC)OC`, the result in [1], in [3], in test [4] and in test [5] was inactive. The Potency result in [2], in [6], in test [7], in test [8], in [9] and in test [11] was “inactive” each time. Further, the Potency result in test [12] and in test [14] was “inactive” in each case.
As for `CC(=O)[O-].CC(=O)[O-].O.O.[Zn+2]`, the result in [1], in [3], in test [4] and in test [5] was inactive. Further, the Potency result in test [2], in [6], in [7], in test [8], in [10] and in [11] was “inactive” in each case. The Potency entry in test [12], in test [15], in [13] and in [14] was “inactive” throughout.
